Source: the supplement of paper PMC10849652
Targets with a hit are over-represented here; the source holds about 7,900 in all. About 0.6% of all pairs of compound and target were hits.

Key:
Experiment in all cases: log2 fold change, soluble protein after heating vs DMSO (PISA); higher = thermal stabilisation; K562 cells, 10 uM, 30 min; active = over 0.2 and 3.5 SD of the protein, either way, in both replicates (recomputed)
saracatinib = compound: CN1CCN(CCOc2cc(OC3CCOCC3)c3c(Nc4c(Cl)ccc5c4OCO5)ncnc3c2)CC1 [saracatinib]
Outline: (§1)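 K562 cells at 2×10^6 cells/mL were treated for 30 min with 10 μM compound, and aliquots were heated for 3 min over 48°C-58°C before pooling. Extraction used PBS with 0.5% NP-40 at 4°C, and soluble protein was the supernatant after 21,000xg for 90 min, measured by TMTpro 16plex LC-MS/MS with channel sums equalised. Thermal stability values, relative to control samples and from duplicates, are log2 fold changes.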

sotrastaurin = compound: CN1CCN(c2nc(C3=C(c4c[nH]c5ccccc45)C(=O)NC3=O)c3ccccc3n2)CC1 [sotrastaurin]
Outline: as §1

alvocidib = compound: CN1CC[C@H](c2c(O)cc(O)c3c(=O)cc(-c4ccccc4Cl)oc23)[C@H](O)C1 [alvocidib]
Outline: as §1

Tubastatin A = compound: CN1CCc2c(c3ccccc3n2Cc2ccc(C(=O)NO)cc2)C1 [Tubastatin A]
Outline: as §1

[1] = compound: CNC(=O)C1=CC=CC=C1NC2=NC(=NC=C2Cl)NC3=C(C=C(C=C3)N4CCOCC4)OC
Outline: as §1

defactinib = compound: CNC(=O)c1ccc(Nc2ncc(C(F)(F)F)c(NCc3nccnc3N(C)S(C)(=O)=O)n2)cc1 [defactinib]
Outline: as §1

rucaparib = compound: CNCc1ccc(-c2[nH]c3cc(F)cc4c3c2CCNC4=O)cc1 [rucaparib]
Outline: as §1

[2] = compound: CNc1nc(-c2ccc3c(N)n[nH]c3c2)cc(N2C[C@@H](C(=O)NC3CCCCC3)CC[C@H]2C)n1
Outline: as §1

encorafenib = compound: COC(=O)N[C@@H](C)CNc1nccc(-c2cn(C(C)C)nc2-c2cc(Cl)cc(NS(C)(=O)=O)c2F)n1 [encorafenib]
Outline: as §1

[3] = compound: COC(=O)[C@H](CCSC)NC(=O)C1=C(C=C(C=C1)NC[C@H](CS)N)C2=CC=CC=C2
Outline: as §1

Measured: log2 fold change

TJP1 (UniProt Q07157)
inactive: saracatinib -0.049 | sotrastaurin -0.064 | alvocidib -0.114 | Tubastatin A 0.045 | [1] -0.099 | defactinib -0.16 | rucaparib 0.018 | [2] 0.003 | encorafenib 0.029 | [3] -0.056

SLC29A3 (UniProt Q9BZD2)
Chain of UniProt Q9BZD2 (Q9BZD2 whole entry, looked up): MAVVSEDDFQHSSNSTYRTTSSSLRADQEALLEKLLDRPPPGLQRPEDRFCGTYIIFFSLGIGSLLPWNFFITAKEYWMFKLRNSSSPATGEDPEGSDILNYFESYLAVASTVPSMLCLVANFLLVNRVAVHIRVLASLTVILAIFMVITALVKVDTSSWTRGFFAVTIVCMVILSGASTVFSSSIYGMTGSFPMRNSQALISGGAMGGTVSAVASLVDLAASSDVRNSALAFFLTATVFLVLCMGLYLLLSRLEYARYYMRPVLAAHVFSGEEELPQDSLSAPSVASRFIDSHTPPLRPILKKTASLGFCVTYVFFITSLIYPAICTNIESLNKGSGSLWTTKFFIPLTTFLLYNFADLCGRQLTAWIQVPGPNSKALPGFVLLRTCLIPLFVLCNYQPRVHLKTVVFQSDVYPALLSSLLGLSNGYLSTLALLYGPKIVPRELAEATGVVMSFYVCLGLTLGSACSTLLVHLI
inactive: saracatinib 0.089 | sotrastaurin 0.056 | alvocidib 0.045 | Tubastatin A 0.092 | [1] 0.105 | defactinib 0.013 | rucaparib -0.083 | [2] -0.018 | encorafenib -0.05 | [3] 0.055

SPPL2B (UniProt Q8TCT7)
Chain of UniProt Q8TCT7 (Q8TCT7 whole entry, looked up): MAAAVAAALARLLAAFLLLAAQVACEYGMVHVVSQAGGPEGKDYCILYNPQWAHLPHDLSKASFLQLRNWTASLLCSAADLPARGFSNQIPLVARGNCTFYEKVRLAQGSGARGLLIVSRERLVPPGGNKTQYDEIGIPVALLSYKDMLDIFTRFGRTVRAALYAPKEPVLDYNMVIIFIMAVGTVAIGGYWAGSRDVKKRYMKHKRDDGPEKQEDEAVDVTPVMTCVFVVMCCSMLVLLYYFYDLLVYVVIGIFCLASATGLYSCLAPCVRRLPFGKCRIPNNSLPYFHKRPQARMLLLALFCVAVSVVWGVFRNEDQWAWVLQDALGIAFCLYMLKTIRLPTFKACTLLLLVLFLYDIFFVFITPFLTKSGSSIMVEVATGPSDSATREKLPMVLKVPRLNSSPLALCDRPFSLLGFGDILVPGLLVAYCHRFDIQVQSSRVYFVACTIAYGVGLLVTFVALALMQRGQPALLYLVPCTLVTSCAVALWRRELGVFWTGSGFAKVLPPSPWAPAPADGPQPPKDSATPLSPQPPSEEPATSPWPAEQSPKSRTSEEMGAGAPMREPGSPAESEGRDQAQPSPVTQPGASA
inactive: saracatinib -0.009 | sotrastaurin 0.074 | alvocidib -0.02 | Tubastatin A -0.031 | [1] 0.026 | defactinib -0.014 | rucaparib -0.036 | [2] -0.06 | encorafenib 0.029 | [3] 0.069

TBC1D5 isoform 2 (UniProt Q92609)
inactive: saracatinib -0.033 | sotrastaurin -0.169 | alvocidib -0.077 | Tubastatin A -0.036 | [1] -0.013 | defactinib -0.088 | rucaparib 0.015 | [2] -0.159 | encorafenib 0.119 | [3] -0.055

SMARCA5 (UniProt O60264)
inactive: saracatinib -0.084 | sotrastaurin -0.235 | alvocidib -0.193 | Tubastatin A 0.082 | [1] 0.038 | defactinib -0.145 | rucaparib 0.035 | [2] 0.065 | encorafenib 0.116 | [3] 0.01

SNX1 (UniProt Q13596)
inactive: saracatinib 0.006 | sotrastaurin -0.006 | alvocidib -0.084 | Tubastatin A -0.021 | [1] -0.112 | defactinib -0.036 | rucaparib -0.023 | [2] 0.028 | encorafenib 0.024 | [3] -0.026

SMAD9 (UniProt O15198)
Chain of UniProt O15198 (O15198 whole entry, looked up): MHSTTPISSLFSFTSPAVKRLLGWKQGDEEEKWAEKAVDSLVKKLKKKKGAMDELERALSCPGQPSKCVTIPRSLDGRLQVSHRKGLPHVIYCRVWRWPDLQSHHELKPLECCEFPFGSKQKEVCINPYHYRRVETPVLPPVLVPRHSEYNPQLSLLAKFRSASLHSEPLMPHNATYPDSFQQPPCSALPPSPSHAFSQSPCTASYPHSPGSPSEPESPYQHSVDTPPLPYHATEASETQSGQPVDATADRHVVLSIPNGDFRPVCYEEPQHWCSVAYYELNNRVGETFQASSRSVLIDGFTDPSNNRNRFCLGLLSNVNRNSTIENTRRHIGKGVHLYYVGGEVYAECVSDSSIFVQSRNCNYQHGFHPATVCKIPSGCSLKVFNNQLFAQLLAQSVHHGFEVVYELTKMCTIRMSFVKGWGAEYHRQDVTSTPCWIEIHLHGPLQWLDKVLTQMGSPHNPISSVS
inactive: saracatinib 0.076 | sotrastaurin 0.078 | alvocidib -0.065 | Tubastatin A -0.003 | [1] -0.013 | defactinib -0.076 | rucaparib -0.094 | [2] 0.055 | encorafenib -0.001 | [3] -0.049

STIM1 (UniProt Q13586)
Chain of UniProt Q13586 (Q13586 whole entry, looked up): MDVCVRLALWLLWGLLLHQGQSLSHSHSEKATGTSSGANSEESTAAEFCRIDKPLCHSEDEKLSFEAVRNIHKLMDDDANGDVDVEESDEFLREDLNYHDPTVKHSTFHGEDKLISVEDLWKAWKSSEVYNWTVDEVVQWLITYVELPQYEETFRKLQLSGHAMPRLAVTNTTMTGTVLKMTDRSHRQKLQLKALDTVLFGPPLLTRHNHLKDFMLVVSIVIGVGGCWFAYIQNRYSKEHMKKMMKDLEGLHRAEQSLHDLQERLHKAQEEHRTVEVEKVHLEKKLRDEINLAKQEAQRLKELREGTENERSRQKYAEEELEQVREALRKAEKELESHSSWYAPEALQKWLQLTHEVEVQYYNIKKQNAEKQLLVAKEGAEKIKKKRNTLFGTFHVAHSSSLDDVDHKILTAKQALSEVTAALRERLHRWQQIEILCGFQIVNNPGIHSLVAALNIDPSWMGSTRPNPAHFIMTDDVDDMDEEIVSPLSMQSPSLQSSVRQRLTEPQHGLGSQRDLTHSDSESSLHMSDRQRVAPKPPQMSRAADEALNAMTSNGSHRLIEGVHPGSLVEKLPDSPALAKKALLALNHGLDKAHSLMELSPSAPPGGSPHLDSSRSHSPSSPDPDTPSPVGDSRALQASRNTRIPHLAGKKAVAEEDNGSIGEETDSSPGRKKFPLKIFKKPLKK
inactive: saracatinib 0.003 | sotrastaurin 0 | alvocidib -0.075 | Tubastatin A -0.029 | [1] -0.001 | defactinib -0.048 | rucaparib 0.011 | [2] -0.047 | encorafenib 0.052 | [3] 0.032

SLC35F6 (UniProt Q8N357)
inactive: saracatinib 0.182 | sotrastaurin -0.071 | alvocidib -0.002 | Tubastatin A -0.05 | [1] -0.025 | defactinib -0.043 | rucaparib -0.004 | [2] -0.247 | encorafenib -0.042 | [3] 0.007

SUMO1 (UniProt P63165)
Chain of UniProt P63165 (P63165 whole entry, looked up): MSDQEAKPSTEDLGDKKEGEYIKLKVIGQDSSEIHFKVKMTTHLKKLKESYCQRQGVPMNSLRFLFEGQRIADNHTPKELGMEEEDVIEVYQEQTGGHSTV
inactive: saracatinib -0.112 | sotrastaurin 0.011 | alvocidib 0.12 | Tubastatin A -0.073 | [1] 0.022 | defactinib -0.067 | rucaparib 0.056 | [2] -0.09 | encorafenib -0.029 | [3] 0.028

TLK2 isoform 2 (UniProt Q86UE8)
inactive: saracatinib 0.048 | sotrastaurin -0.012 | alvocidib -0.027 | Tubastatin A 0.014 | [1] -0.031 | defactinib 0 | rucaparib -0.051 | [2] -0.003 | encorafenib -0.006 | [3] 0

STK11IP (UniProt Q8N1F8)
inactive: saracatinib 0.001 | sotrastaurin -0.138 | alvocidib -0.184 | Tubastatin A 0.084 | [1] 0.097 | defactinib -0.074 | rucaparib 0.1 | [2] -0.039 | encorafenib 0.265 | [3] 0.007

SLC7A6OS (UniProt Q96CW6)
inactive: saracatinib 0.14 | sotrastaurin 0.008 | alvocidib 0.024 | Tubastatin A -0.001 | [1] 0.031 | defactinib -0.144 | rucaparib -0.05 | [2] -0.078 | encorafenib -0.004 | [3] 0.06

SMARCAD1 isoform 2 (UniProt Q9H4L7)
inactive: saracatinib -0.086 | sotrastaurin -0.043 | alvocidib -0.243 | Tubastatin A 0.053 | [1] 0.016 | defactinib -0.099 | rucaparib -0.056 | [2] 0.035 | encorafenib 0.029 | [3] -0.023

SNX5 (UniProt Q9Y5X3)
inactive: saracatinib 0 | sotrastaurin -0.006 | alvocidib -0.061 | Tubastatin A -0.013 | [1] -0.117 | defactinib -0.014 | rucaparib -0.054 | [2] 0.012 | encorafenib 0.03 | [3] 0.006

TEX264 (UniProt Q9Y6I9)
Chain of UniProt Q9Y6I9 (Q9Y6I9 whole entry, looked up): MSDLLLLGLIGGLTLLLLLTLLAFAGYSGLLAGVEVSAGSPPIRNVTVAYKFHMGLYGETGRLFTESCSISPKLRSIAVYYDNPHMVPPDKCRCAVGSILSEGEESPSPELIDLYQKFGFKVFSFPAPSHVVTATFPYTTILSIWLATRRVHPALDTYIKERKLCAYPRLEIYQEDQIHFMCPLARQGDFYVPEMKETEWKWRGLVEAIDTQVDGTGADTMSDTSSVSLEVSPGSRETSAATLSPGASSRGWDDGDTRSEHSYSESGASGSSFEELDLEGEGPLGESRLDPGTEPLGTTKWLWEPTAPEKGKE
inactive: saracatinib -0.041 | sotrastaurin -0.027 | alvocidib -0.036 | Tubastatin A -0.077 | [1] 0.13 | defactinib 0.112 | rucaparib 0.407 | encorafenib -0.039 | [3] 0.071
active: [2] 0.629

SLC25A39 (UniProt Q9BZJ4)
inactive: saracatinib 0.107 | sotrastaurin -0.076 | alvocidib 0.134 | Tubastatin A -0.18 | [1] -0.118 | defactinib -0.044 | rucaparib -0.01 | [2] 0.015 | encorafenib 0.005 | [3] 0.041

SP100 isoform 4 (UniProt P23497)
inactive: saracatinib 0.058 | sotrastaurin -0.003 | alvocidib -0.117 | Tubastatin A -0.015 | [1] 0.018 | defactinib -0.087 | rucaparib -0.065 | [2] -0.092 | encorafenib -0.06 | [3] 0.095

SNRNP27 (UniProt Q8WVK2)
inactive: saracatinib -0.071 | sotrastaurin 0.048 | alvocidib 0.062 | Tubastatin A -0.023 | [1] -0.036 | defactinib 0.015 | rucaparib 0.049 | [2] -0.09 | encorafenib -0.061 | [3] 0.097

TELO2 (UniProt Q9Y4R8)
inactive: saracatinib -0.05 | sotrastaurin -0.211 | alvocidib -0.015 | Tubastatin A -0.004 | [1] 0.03 | defactinib -0.019 | rucaparib 0.2 | [2] 0.145 | encorafenib 0.049 | [3] -0.057

STAT3 (UniProt P40763)
inactive: saracatinib 0.025 | sotrastaurin -0.144 | alvocidib -0.112 | Tubastatin A 0.05 | [1] 0.029 | defactinib -0.124 | rucaparib -0.062 | [2] -0.017 | encorafenib 0.077 | [3] -0.012

STXBP5 (UniProt Q5T5C0)
Chain of UniProt Q5T5C0 (Q5T5C0 whole entry, looked up): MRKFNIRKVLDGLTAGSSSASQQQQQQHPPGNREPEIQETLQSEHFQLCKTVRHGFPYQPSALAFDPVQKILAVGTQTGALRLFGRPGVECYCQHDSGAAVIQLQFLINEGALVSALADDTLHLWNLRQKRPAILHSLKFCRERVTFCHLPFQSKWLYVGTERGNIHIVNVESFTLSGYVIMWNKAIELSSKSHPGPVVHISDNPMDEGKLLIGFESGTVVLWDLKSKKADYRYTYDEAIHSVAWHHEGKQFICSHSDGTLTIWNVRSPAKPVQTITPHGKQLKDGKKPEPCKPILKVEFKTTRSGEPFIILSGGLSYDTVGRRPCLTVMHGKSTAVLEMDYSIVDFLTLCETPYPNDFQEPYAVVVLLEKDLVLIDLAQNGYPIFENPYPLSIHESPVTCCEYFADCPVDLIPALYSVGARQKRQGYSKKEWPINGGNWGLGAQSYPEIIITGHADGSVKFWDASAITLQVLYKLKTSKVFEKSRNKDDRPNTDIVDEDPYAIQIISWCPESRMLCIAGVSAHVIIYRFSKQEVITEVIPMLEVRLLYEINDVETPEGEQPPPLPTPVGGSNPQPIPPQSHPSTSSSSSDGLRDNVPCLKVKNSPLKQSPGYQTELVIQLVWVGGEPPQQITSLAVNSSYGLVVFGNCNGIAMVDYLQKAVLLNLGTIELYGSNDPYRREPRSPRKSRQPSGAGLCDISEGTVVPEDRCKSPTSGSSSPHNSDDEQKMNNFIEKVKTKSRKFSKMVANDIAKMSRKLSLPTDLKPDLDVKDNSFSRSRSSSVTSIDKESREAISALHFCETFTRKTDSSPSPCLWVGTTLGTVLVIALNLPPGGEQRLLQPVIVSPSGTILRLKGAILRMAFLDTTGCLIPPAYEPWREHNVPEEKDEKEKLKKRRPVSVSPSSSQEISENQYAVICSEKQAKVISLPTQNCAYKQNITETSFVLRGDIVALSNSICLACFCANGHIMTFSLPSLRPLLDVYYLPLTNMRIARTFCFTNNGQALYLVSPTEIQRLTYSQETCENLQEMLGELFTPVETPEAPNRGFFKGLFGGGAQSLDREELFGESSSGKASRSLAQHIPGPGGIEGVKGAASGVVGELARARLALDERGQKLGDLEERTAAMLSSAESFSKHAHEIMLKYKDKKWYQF
inactive: saracatinib -0.014 | sotrastaurin 0.019 | alvocidib -0.085 | Tubastatin A 0.01 | [1] -0.023 | defactinib -0.011 | rucaparib -0.002 | [2] -0.032 | encorafenib 0.028 | [3] -0.003

SQSTM1 (UniProt Q13501)
Chain of UniProt Q13501 (Q13501 whole entry, looked up): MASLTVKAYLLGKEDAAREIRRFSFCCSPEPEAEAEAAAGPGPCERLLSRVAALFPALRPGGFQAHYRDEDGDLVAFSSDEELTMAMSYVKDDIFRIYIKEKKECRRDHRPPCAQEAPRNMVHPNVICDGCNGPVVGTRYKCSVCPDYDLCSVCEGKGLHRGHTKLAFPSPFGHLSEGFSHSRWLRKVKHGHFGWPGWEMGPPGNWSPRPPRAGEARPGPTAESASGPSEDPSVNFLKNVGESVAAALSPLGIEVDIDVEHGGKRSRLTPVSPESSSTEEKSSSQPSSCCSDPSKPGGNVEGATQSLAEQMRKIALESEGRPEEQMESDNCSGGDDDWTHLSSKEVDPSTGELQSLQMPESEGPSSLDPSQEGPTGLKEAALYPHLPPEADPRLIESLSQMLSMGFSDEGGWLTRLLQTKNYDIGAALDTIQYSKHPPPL
inactive: saracatinib -0.038 | sotrastaurin -0.073 | alvocidib -0.149 | Tubastatin A -0.022 | [1] -0.024 | defactinib -0.074 | rucaparib -0.021 | [2] -0.048 | encorafenib 0.012 | [3] 0.051

SRSF3 (UniProt P84103)
Chain of UniProt P84103 (P84103 whole entry, looked up): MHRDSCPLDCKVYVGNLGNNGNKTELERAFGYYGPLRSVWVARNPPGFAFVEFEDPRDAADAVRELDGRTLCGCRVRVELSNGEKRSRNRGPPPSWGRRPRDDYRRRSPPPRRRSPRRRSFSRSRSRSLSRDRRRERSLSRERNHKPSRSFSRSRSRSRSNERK
inactive: saracatinib 0.019 | sotrastaurin 0.079 | alvocidib 0.265 | Tubastatin A -0.026 | [1] -0.053 | defactinib 0.235 | rucaparib 0.257 | [2] -0.022 | encorafenib 0.023 | [3] 0.032

SPTBN1 (UniProt Q01082)
active: sotrastaurin -0.224
inactive: saracatinib -0.019 | alvocidib -0.03 | Tubastatin A 0.042 | [1] 0.048 | defactinib -0.125 | rucaparib 0.084 | [2] -0.047 | encorafenib 0.064 | [3] -0.057

SNX3 (UniProt O60493)
inactive: saracatinib -0.086 | sotrastaurin 0.038 | alvocidib -0.016 | Tubastatin A -0.005 | [1] 0.018 | defactinib -0.067 | rucaparib 0.081 | [2] 0.026 | encorafenib 0.194 | [3] -0.079

SRCAP (UniProt Q6ZRS2)
active: Tubastatin A -0.486
inactive: saracatinib 0.032 | sotrastaurin -0.045 | alvocidib -0.279 | [1] -0.069 | defactinib -0.004 | rucaparib -0.058 | [2] -0.028 | encorafenib 0.009 | [3] -0.015

SLC30A7 (UniProt Q8NEW0)
inactive: saracatinib 0.077 | sotrastaurin 0.101 | alvocidib -0.105 | Tubastatin A -0.107 | [1] 0.016 | defactinib -0.051 | rucaparib 0.02 | [2] -0.026 | encorafenib 0.059 | [3] 0.029

SRSF11 (UniProt Q05519)
Chain of UniProt Q05519 (Q05519 whole entry, looked up): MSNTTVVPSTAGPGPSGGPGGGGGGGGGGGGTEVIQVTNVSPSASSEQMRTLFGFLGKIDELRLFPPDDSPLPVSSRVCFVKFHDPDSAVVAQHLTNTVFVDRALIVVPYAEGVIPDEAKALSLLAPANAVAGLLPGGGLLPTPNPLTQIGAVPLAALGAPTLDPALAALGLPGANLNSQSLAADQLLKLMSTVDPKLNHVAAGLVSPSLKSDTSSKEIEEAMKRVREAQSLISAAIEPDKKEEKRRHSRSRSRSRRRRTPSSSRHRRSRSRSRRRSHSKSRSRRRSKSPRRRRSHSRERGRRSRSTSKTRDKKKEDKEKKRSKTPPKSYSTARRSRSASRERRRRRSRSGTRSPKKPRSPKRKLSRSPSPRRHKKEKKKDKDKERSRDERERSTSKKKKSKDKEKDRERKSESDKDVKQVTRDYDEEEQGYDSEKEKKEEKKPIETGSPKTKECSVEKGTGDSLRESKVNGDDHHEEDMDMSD
inactive: saracatinib 0.062 | sotrastaurin -0.059 | alvocidib -0.209 | Tubastatin A 0.015 | [1] -0.243 | defactinib -0.174 | rucaparib 0.005 | [2] -0.089 | encorafenib -0.016 | [3] -0.045

TGFBR1 isoform 2 (UniProt P36897)
active: saracatinib 0.371
inactive: sotrastaurin 0.026 | alvocidib -0.009 | Tubastatin A 0.023 | [1] -0.045 | defactinib 0.039 | rucaparib 0.096 | [2] 0.041 | encorafenib 0.041 | [3] -0.055
